The campaign covered roughly 53,000 sequences. About 3,700 (7%) were called active.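 The calls were made as follows: active = gene knockdowns whose robust z-score for IL-1 alpha signal is at least 2 or at most -2, so actives lie on both sides; inactive = the rest.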 Many of the other results were omitted from the sample, so actives are more common in it than they were.
experiment: Components of the Cytosolic LPS Sensing Pathway: Gene Identification via Genome-wide siRNA Screen; conditions: RAW264.7 macrophages, IL-1a HTRF, actives lie on both sides, screened at 100 nM (by protocol), cells primed 5 h with Pam3CSK4 first;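 also: robust z of the log signal after scaling to non-targeting control siRNA wells of the plate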
How it was run: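 RAW264.7; siRNA 100 nM final, RNAiMAX, 48h 37 degrees C; Pam3CSK4 5 h; LipidA + TransIT-TKO 24 h; IL-1a HTRF; CellTiter-Glo viability; robust z vs negative-control median.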

z-score, active:
GGAACACAGAGGUAAAAGGTT against Olfr446 -2.66
GCGGAGAGAUCAAAGCGAUTT against Iltifb -2.05
GGCAAAGUGUCCCUCCGAATT against Skint7 2.06
GGCGUAUUCUGGUAUCCAGTT against Celf1 2.08
GGCUACCCUUUUGAACCUCTT against Psmd3 -2.81
GCCCAGAGUUACGAGUAUGTT against Aacs 2.23
GGUGCAGAAUCUCUCAUUGTT against Mrpl30 -2.14
GGUACUCGAAUCUGACCUCTT against Nqo1 2.04
GGCAGUGGAGCUGGACAAATT against Nkx2-5 2.45
GCAGAACCGCCAACCAACATT against Smarcc2 -2.03
AAACAGUCAUUUCCUAUAGTT against Olfr1502 -2.04
GCUCUCGUAGACUGCUAUATT against Ppp1r14c 2.13
GGAUGAAGAAGAUGAAGAUTT against Prepl -2.62
CCGAAGUCAAUGAAGCUCUTT against Gcsh -2.13
GAAGACCAAGCUUUGUACUTT against Olfr339 2.28

z-score, inactive:
GGGCUUACCGUAUAACUUUTT against Nptn 1.4
CCUCAGCAAAUAUAUGGCATT against Ccdc7b 0.0117
GGAAGGAGCUUCGAAAAAATT against Pex16 0.129
CCAUUGAGAUCAGCGACAUTT against Abtb2 -0.748
GGCUUGUUCAAGAGAAGAUTT against Slc25a41 0.177
GGUGGUUUACCAAACGGUGTT against Ces2g -0.00874
CCCAGCUUUCAUCCUUUGUTT against Emc7 0.237
GGACUAGAAGAUCUACACUTT against Olfr67 -0.921
GGGCACACGUACCAACUAUTT against Mib2 -0.458
GCCACGACCUGGAACAACUTT against Taf6l -0.479
GGAAUUAGAGACUGCGGAATT against Zfp821 0.422
GGUAAUGAGACGCGGUUUATT against Ina 0.202
GGAGUCAACUUGUGAGGGUTT against Lrp8 -0.48
GGAACUUAGAAGUUUACAATT against Caml -0.0418
GGUUAAUCUGAGAAUUCUATT against Kcnk1 0.717
CCGUUUUUGUGGUUCAGUGTT against Plxdc1 0.0355
GGCCCUGUGUUUAUCAAAGTT against Cntn3 0.814
CCGAAUACGUGAAGACGCATT against Slc25a1 -0.967
CCUACUUACUCCUGUAUAATT against Adam3 1.77
GCCACUGUCACUUUUGUACTT against Arl11 -1.08
GAGAAACCUGCCUCAUCUCTT against Spata3 -0.0842
CGACCUCCAGUAAUAACCUTT against Olfr310 -0.746
GGGCAUUGCCAGGAAUUAUTT against Lrp1b 1.31
ACUCAGUCAUUAAAGAGUGTT against G430095P16Rik 0.447
GGAAAUCCUUGACUACAUUTT against Cyp2b19 0.31
GGAAGAUUUCACAUCUCAGTT against Pdia5 -0.528
GGAGACACCAGACCAACAATT against Gm5458 0.242
CCUCGAACCAAGAUGUUCATT against Pdzrn3 0.851
GCGCAGGUUCAAUGUGGAUTT against Prodh 1.72
GGUCUGUAUGAAGACAUUATT against Pdss1 -1.16
GGUCACCACUCCAUAUUCUTT against Vsir -0.561
GGAACUGGACUUAUUCCACTT against Wnt5b 0.652
GGUUCCACUCAACUGAAGATT against Actl7b -0.123
GGAGCUUCUUUUCCCUCUATT against Gcgr -0.684
GGUUGUUUCCAGUAUUCUGTT against Apc2 1.18
GGAAAUCCUCAGACAAAUGTT against Pdc 0.93
CCUUGGACUAUGGCAAAAATT against Neurod6 0.418
GCUUCUGAUAGAUCAUAAGTT against Aoc3 -0.276
GGUGGAGAUCCGAAAGCAUTT against Ltk 0.597
GGGACUCGGGCAGUAUUCATT against Tgm5 -0.185
GGAAUACGGAAUCAUGGUUTT against Ift52 -0.0653
GGACCUGGUAUCUCUAUAUTT against Rasgrp4 -0.807
GGCUAUUGAGCUCUUUGUCTT against Qpctl -0.661
GGUCACGGAGAAACUAAAGTT against Ppme1 0.703
GGAGAAAGACAUCAGAAAGTT against Rdh16f2 0.942
GGAUGAGUUUGACAAGCUGTT against Rhou -0.735
GCUGUCCUGCCGUAAUAGATT against Oma1 -0.619
GGAAGUGCUGCACAUACUATT against Bnc2 -0.525
GGCGCACAAUCAAGAUCUUTT against Col4a4 0.385
GGAAAACCCAGGUCAGAAUTT against Serpina9 -1.07
GGAUUUUUGACUGUGAUUCTT against Pak1ip1 -1.57
GGCGGAUGAACAAAGUUGGTT against Polr1e 0.0863
GCCAAUUUGAAGGUUUUCATT against Tlr8 1.58
GGCUUUUGGAGAAAAAGGATT against Nus1 1.92

Source: PubChem BioAssay AID1508600 (Functional Genomics Laboratory (NCATS/FGL), 2020)
